Source: PubChem BioAssay
Efflux pump mplx = antifungal efflux pump inhibition, Nile Red retention. S. cerevisiae Candida pump triplex. inhibition, % at 10 µM. actives 0.44% (n = 330,000). AID 485275;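 active means plate passing quality check with inhibition over a set limit, or well fluorescence over plate mean plus 4 SD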;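 further: Nile Red retained in pooled yeast measured as flow cytometry median fluorescence; 0% = buffer negative control and 100% = Enniatin B positive control; higher means more Nile Red kept so more efflux inhibition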
PolyA inhibitor = yeast polyadenylation inhibition; AID 1875; activity score, % at 12 µM; actives 0.02% (n = 300,000); S. cerevisiae SKY197-pL101 polyadenylation reporter, beta-gal luminescence; efflux-impaired pdr1/pdr3 knockout yeast; score 100 = 6 SD above DMSO;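 active means lowest replicate activity score at least 50, where 100 means six control SD above control mean; inconclusive means lowest score under 50 but half or more replicates reach 50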;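 further: yeast exposed to compound for 9 h at 30 °C; higher score means more reporter readthrough which indicates perturbed polyadenylation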
NALP3 yeast inh = inhibitors of NALP3 inflammasome in yeast; Yeast reconstituted NLRP3/ASC/caspase-1, beta-gal luminescence, 24 h; AID 2825; inhibition, % at 10 µM; actives 0.39% (n = 330,000);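 active means inhibition of 50% or more; inactive means inhibition below 50%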;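 further: plate controls were induced DMSO wells for no effect and uninduced yeast grown without galactose for full effect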
NALP1 inh = inhibitors of NALP1 inflammasome in yeast; inhibition, % at 10 µM; actives 0.61% (n = 280,000); AID 2071; S. cerevisiae NALP1/ASC/caspase-1 growth, X-gal OD620, 72 h; in the data active means inhibition mostly above about 24%, no sharp cut-off; inactive means mostly below about 32%
JMJD2C inh = human JMJD2C demethylase inhibition; GST-JMJD2C(1-420) H3K9me3 demethylation, DELFIA europium; Q9H3R0; inhibition, % at 2.35 µM; actives 0.069% (n = 330,000);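 active means more than half of a compound's replicate wells show inhibition beyond 50%, single wells judged on their own value; inconclusive means some, but no more than half, of replicates pass 50% inhibition; inactive means no replicate passes 50% inhibition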;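 further: signal counts dimethyl H3K9 product captured on neutravidin plate; 0% = median of DMSO wells and 100% = 0.3 times that DMSO median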
HDAC3 inhib = human HDAC3 inhibition | recombinant HDAC3, fluorogenic peptide/trypsin coupled, fluorescence | actives 0.15% (n = 320,000) | AID 2718 | inhibition, % at 8.3 µM; in the data active means inhibition above about 26%, passing the limit was not always enough; inconclusive means no clear call, values can overlap the other calls
Target sequence (O15379 whole entry, looked up): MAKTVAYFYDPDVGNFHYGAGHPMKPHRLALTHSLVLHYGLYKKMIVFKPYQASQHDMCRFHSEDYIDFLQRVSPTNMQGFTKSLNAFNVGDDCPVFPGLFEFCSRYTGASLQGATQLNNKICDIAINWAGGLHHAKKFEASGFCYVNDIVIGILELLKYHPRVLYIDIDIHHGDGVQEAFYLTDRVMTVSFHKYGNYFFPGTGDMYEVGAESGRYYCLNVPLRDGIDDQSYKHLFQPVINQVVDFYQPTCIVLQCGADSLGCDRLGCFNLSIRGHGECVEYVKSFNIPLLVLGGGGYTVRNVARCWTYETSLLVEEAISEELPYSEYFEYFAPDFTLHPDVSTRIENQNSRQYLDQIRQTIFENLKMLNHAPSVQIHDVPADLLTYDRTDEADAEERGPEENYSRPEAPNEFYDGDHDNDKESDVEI
NALP3 confirm = NALP3 inhibition confirmation in yeast; shares compounds with NALP3 yeast inh; yeast expressing human NALP3, luminescence; inhibition, % at 10 µM; actives 81% (n = 1,300); AID 435006; in the data active means inhibition above about 48%
Casp1-ASC yeast = counter-screen for NALP3 inhibitors: yeast caspase-1-ASC; shares compounds with NALP3 yeast inh; yeast expressing Caspase-1-ASC, luminescence counter screen; inhibition, % at 10 µM; actives 66% (n = 1,000); AID 488784
NALP3 yeast rt = retest-confirmed inhibitor of NALP3 in yeast; shares compounds with NALP3 yeast inh; inhibition, % at 10 µM; actives 53% (n = 1,000); yeast expressing human NALP3, luminescence read-out
Active calls of the source: *; i = inactive; ? = inconclusive; nt = not tested or not shown; + = active, no number; ! = not active in a repeat. Only some compounds are listed: those with a hit (about 1.5% of all), similar ones and a draw of the others. Unless noted, no stated cut-off is given here; in the data, active means inhibition above about 50%; inactive means the rest.

SMILES	Efflux pump mplx	PolyA inhibitor	NALP3 yeast inh	NALP1 inh	JMJD2C inh	HDAC3 inhib	NALP3 confirm	Casp1-ASC yeast	NALP3 yeast rt
Cc1cc(C(=O)Nc2ccc(Br)cn2)sc1C	0	nt	59*	nt	0	-4	61*	57*	56*
CC1(C)COC(/C=C/c2cccc([N+](=O)[O-])c2)=N1	0	-3	55*	11	-4	5	62*	74*	57*
N/C(Cc1ccc(Cl)cc1)=N\OC(=O)c1cccc2ccccc12	0	-108	57*	-6	3	-5	45*	55*	51*
Cc1ccc(-n2nc3c(c2NC(=O)CC(C)C)CS(=O)(=O)C3)cc1	0	-8	15	9	6	2	nt	nt	nt
NS(=O)(=O)c1ccc(NC(=O)CSc2n[nH]c(=O)n2C2CC2)cc1	0	nt	10	nt	nt	2	nt	nt	nt
O=C(N/N=C/c1ccc(OC(F)F)cc1OC(F)F)c1ccc(Br)cc1	0	24	19	24	21	4	nt	nt	nt
CCc1noc(C)c1C(=O)Nc1nc2c(F)cc(F)cc2s1	0	nt	72*	nt	1	-2	76*	79*	67*
Cc1cccc(CN2CCN(C(=O)CN(C)C(C)C(=O)Nc3ccc(C(N)=O)cc3)CC2)c1 (centres undefined)	0	nt	24	nt	-6	0	nt	nt	nt
CCCCCCSc1ccc([C@@H]2[C@H]3C(=O)N(C)C(=O)[C@H]3[C@]3(C(=O)OC)CCCCN23)cc1OC	0	nt	10	nt	-1	5	nt	nt	nt
O=[N+]([O-])c1ccc(N2CCCC2)cc1N1CCCC1	0	-5	58*	-9	11	6	52*	63*	53*
CCOC(=O)c1c(C)[nH]c(C)c1C(=O)CSc1nc2ccccc2c(=O)n1-c1ccc(Cl)cc1	0	14	3	15	-1	6	nt	nt	nt
CCc1nnc(NC(=O)CCC(=O)NC2CCCc3ccccc32)s1 (centres undefined)	0	13	8	29	15	-1	nt	nt	nt
Cc1nc(SCC(=O)NC2CCCC2)c2c(C)c(C)sc2n1	0	-15	54*	15	-8	4	56*	38	29
CC(Oc1cccc(Cl)c1)C(=O)Nc1nc(-c2ccccn2)cs1 (centres undefined)	0	7	50*	nt	-4	nt	64*	74*	61*
O=C1C=C(c2ccccc2)C(=O)N1Nc1ccccc1	0	-55	41	-1	-7	-1	nt	nt	nt
O=C(Nc1ccc2c(c1)OCCO2)c1cccc(C(=O)Nc2ccc3c(c2)OCCO3)c1	0	-21	0	10	-2	7	nt	nt	nt
CCOC(=O)c1cnn(-c2cc(C)cc(C)c2)c1N	0	-4	50	6	6	-1	70*	57*	58*
COc1ccc(OC)c(Nc2cc(-c3ccccc3)nc(N)n2)c1	0	-17	50	24	4	17	41	49	43
COc1ccccc1-c1nnc2sc(-c3cc4ccccc4o3)nn12	0	-23	59*	7	-5	-5	70*	nt	nt
O=C(Oc1c(Cl)cc(Cl)c2cccnc12)c1cccs1	0	-39	61*	-3	4	8	70*	83*	81*
COc1ccc(Sc2cc(C(F)(F)F)nc(-c3ccccn3)n2)cc1	0	17	51*	6	9	-3	64*	55*	45
Cc1cc(C(=O)NC2CC(C)(C)Cc3c2cnn3-c2ccc(F)cc2)nn1C (centres undefined)	0	21	7	7	-9	nt	nt	nt	nt
CN(Cc1cccc(F)c1)C(=O)c1ccc2c(=O)n3c(nc2c1)CCC3	0	-5	-8	-2	26	-4	nt	nt	nt
CCOC(=O)C(=O)N/N=C/c1ccc(F)cc1	0	11	26	0	-2	1	nt	nt	nt
Cc1cc(Cl)ccc1OC(C)C(=O)Nc1cnn(CCCC(=O)O)c1 (centres undefined)	0	1	0	-10	6	-6	nt	nt	nt
SMILES	Efflux pump mplx	PolyA inhibitor	NALP3 yeast inh	NALP1 inh	JMJD2C inh	HDAC3 inhib	NALP3 confirm	Casp1-ASC yeast	NALP3 yeast rt
O=C(O)CNC(=O)c1ccc(N2CCOCC2)cc1[N+](=O)[O-]	0	-10	6	-9	6	-1	nt	nt	nt
C/C(=N\Nc1ccc(C(=O)O)cc1)c1ccc(Br)cc1	0	-8	12	2	3	9	nt	nt	nt
O=C(CCc1nnc2ccc(NCc3ccco3)nn12)Nc1ccccc1F	0	1	10	-8	8	3	nt	nt	nt
O=C(NC(=S)Nc1cccc([N+](=O)[O-])c1)c1ccccc1	0	-2	51*	2	-1	2	64*	43	39
CCC(C(=O)O)n1cnc2scc(-c3ccc(C)c(C)c3)c2c1=O (centres undefined)	0	0	8	-1	-1	-3	nt	nt	nt
CCOC(=O)[C@H]1[C@H]2COc3ccc(Br)cc3[C@@H]2N2C(=O)CN(Cc3ccco3)C(=O)[C@@]12C	0	nt	-3	nt	-2	1	nt	nt	nt
Cc1ccc(S(=O)(=O)N[C@H](C(=O)OCC(=O)NC(=O)C2CCCCC2)C(C)C)cc1	0	nt	7	nt	0	3	nt	nt	nt
CC1(C)CC(=O)C2=C(C1)OC1=C(C(=O)CC(C)(C)C1)C2c1ccc(O)cc1O	0	-9	56*	-6	1	8	56*	57*	42
CC1(C)[C@@H](O)CC[C@]2(C)C3C(O)C=C4[C@H]5C[C@@](C)(CO)CC[C@]5(C)CC[C@]4(C)[C@]3(C)CC[C@@H]12 (some centres undefined)	0	-21	62*	nt	5	2	70*	64*	50*
N#CC1(C#N)[C@@H](C(=O)C23CC4CC(CC(C4)C2)C3)C12CCOCC2	0	15	22	8	0	4	nt	nt	nt
CC(C)[C@H](NC(=O)[C@@H]1Cc2c([nH]c3ccccc23)C2c3ccccc3C(=O)N21)C(=O)N1CCC[C@@H]1C(=O)O (some centres undefined)	0	-7	2	1	?	-2	nt	nt	nt
O=c1c2ccccc2c(C=Nc2ccc(Cl)cn2)c(O)n1-c1cc(Cl)ccc1N1CCOCC1	0.4*	?	-9	10	-4	-1	nt	nt	nt
Cn1c(-c2ccccc2)cc2ccccc21	0	-13	11	11	5	-6	nt	nt	nt
COc1cccc(NC(=O)c2ccncc2)c1	0	4	5	21	8	-3	nt	nt	nt
O=C(Nc1cccc(F)c1)N1CCCC(CNS(=O)(=O)Cc2ccccc2)C1 (centres undefined)	0	-17	16	3	-8	0	nt	nt	nt
CCCOP(=O)(c1ccc(N(C)C)cc1)C(Nc1ccccc1)c1ccc(C)cc1 (centres undefined)	0	59*	10	2	nt	3	nt	nt	nt
COc1ccc(C2=NOC(c3nnc(-c4ccccc4)o3)C2)cc1 (centres undefined)	0	12	39	nt	-7	12	nt	nt	nt
COc1ccc(CN2CCN(CC(O)Cn3c4ccccc4c4ccccc43)CC2)cc1 (centres undefined)	0	-39	38	62*	-15	-2	nt	nt	nt
